{"source": "PubChem BioAssay (Tox21)", "note": "Inconclusive results are not listed. Activity calls are given as the source filed them. The call rests on the fitted dose curve; in most records, active means well fitted cell-killing curve with a large enough effect in the repeat runs; inconclusive means weak or mixed curves, or effect the other way; inactive means flat fitted curve, though single readings scatter. On the % scale 0 is the no-effect control and ±100 the full control effect; potency means the concentration at half of the fitted maximal effect.", "data": [{"assay": "qHTS RealTime-Glo MT Cell Viability Assay in HEK293 cells - 32 hour (AID 1224868); further: nearly all actives have a fitted effect of over 50% in size; on activity change, negative = cytotoxic: top concentration of the series differs between compounds", "settings": "RealTime-Glo luminescence; series mostly up to 76.8 µM; activity change, negative = cytotoxic: at the top concentration", "from_the_text": "National Center for Advancing Translational Sciences [NCATS]\nNIH Chemical Genomics Center [NCGC]\nU.S. Environmental Protection Agency [EPA]\nNational Institutes of Environmental Health Sciences [NIEHS]\nNational Toxicology Program [NTP]\nU.S. Food and Drug Administration [FDA]\nMeasure of cell viability is critical in the cell-base assay. Analysis of cell viability is necessary for the characterization of cell responses to cytotoxic drugs and environmental stress. A RealTime-Glo MT Cell Viability Assay to monitor cell viability in real time of continues cell culture during 40 hours of compound treatment was used to screen Tox21 10K library compounds in Hek293 cells. The RealTime-Glo MT Cell Viability Assay is a nonlytic, homogeneous, bioluminescent method to measure cell viability in real time using a simple, plate-based method. The assay involves adding NanoLuc luciferase and a cell-permeant prosubstrate to cells in culture. Viable cells reduce the proprietary prosubstrate to generate a substrate for NanoLuc luciferase. This substrate diffuses from cells into the surrounding culture medium, where it is rapidly used by the NanoLuc Enzyme to produce a luminescent signal. The signal correlates with the number of viable cells, making the assay well suited for cytotoxicity studies.\nTox21 Assay Protocol Summary:\nThe mixture of Hek293 cell suspension and reagents were dispensed at 600cells/6 ul/well in 1536-well tissue culture treated black solid bottom plates using a Multidrop dispenser. After the assay plates were incubated at a 37 C/5% CO2 incubator for 5 hours, 23 nL of compounds dissolved in DMSO, positive and negative controls was transferred to the assay plate by a pintool work station. The plates were incubated at 37 C for 40 hours. The luminescence intensity were measured at 0h, 8h, 16h, 24h, 32h and 40h time points using ViewLux plate reader during compound treatment.", "values": [{"smiles": "CC1CCC(=O)C1=O", "note": "(stereo not given)", "activity change, negative = cytotoxic": "2.75% (inactive)"}, {"smiles": "c1ccc(CNCCNCc2ccccc2)cc1", "activity change, negative = cytotoxic": "8.42% [at 35.3 µM] (inactive)"}, {"smiles": "COC(C)OC", "activity change, negative = cytotoxic": "4.11% (inactive)"}, {"smiles": "CCCCc1ncc(/C=C(\\Cc2cccs2)C(=O)O)n1Cc1ccc(C(=O)O)cc1", "activity change, negative = cytotoxic": "2.05% [at 35.3 µM] (inactive)"}, {"smiles": "COc1cc(Cl)c(OC)cc1N", "activity change, negative = cytotoxic": "-23.9% (inactive)"}, {"smiles": "CNC(=O)CN(CCN(CCN(CC(=O)[O-])CC(=O)NC)CC(=O)[O-])CC(=O)[O-].O.[Gd+3]", "activity change, negative = cytotoxic": "3.57% [at 35.3 µM] (inactive)"}, {"smiles": "C=C(C)C(=O)OCC", "activity change, negative = cytotoxic": "4.96% (inactive)"}, {"smiles": "COc1cc2nc(N3CCN(C(=O)C4COc5ccccc5O4)CC3)nc(N)c2cc1OC", "note": "(stereo not given)", "Potency": "21.3 µM (active)"}, {"smiles": "O=[N+]([O-])c1ccc(NCCO)c(OCCO)c1", "activity change, negative = cytotoxic": "-12.7% (inactive)"}, {"smiles": "C#C[C@]1(O)CC[C@H]2[C@@H]3CCc4cc(OC5CCCC5)ccc4[C@H]3CC[C@@]21C", "Potency": "23.9 µM (active)"}, {"smiles": "NCc1ccccc1Sc1ccccc1CO", "activity change, negative = cytotoxic": "-11.7% [at 35.3 µM] (inactive)"}, {"smiles": "COc1ccc(C(=O)Nc2nc3ccccc3c(NCc3ccccc3)c2C#N)cc1", "activity change, negative = cytotoxic": "-15.5% (inactive)"}, {"smiles": "CCOC(=O)NCCOc1ccc(Oc2ccccc2)cc1", "Potency": "21.9 µM (active)"}, {"smiles": "O=C(O)CNCC(=O)O", "activity change, negative = cytotoxic": "-9.97% [at 6.97 µM] (inactive)"}, {"smiles": "CC[N+](C)(CC)CCOC(=O)C(O)(c1ccccc1)C1CCCCC1", "note": "(stereo not given)", "activity change, negative = cytotoxic": "2.99% [at 35.3 µM] (inactive)"}, {"smiles": "O=C(O)c1ccco1", "activity change, negative = cytotoxic": "10.5% (inactive)"}, {"smiles": "CC(C)OC(=O)C(C)N(C(=O)c1ccccc1)c1ccc(F)c(Cl)c1", "note": "(stereo not given)", "activity change, negative = cytotoxic": "-29.5% (inactive)"}, {"smiles": "C=CC(=O)OCCOCCOC(=O)C=C", "Potency": "34.8 µM (active)"}, {"smiles": "CCOC(=O)Cc1cccc2ccccc12", "activity change, negative = cytotoxic": "-5.49% (inactive)"}, {"smiles": "Cc1ccc(N=Nc2c(O)c(C(=O)O)cc3ccccc23)c(S(=O)(=O)O)c1", "activity change, negative = cytotoxic": "0.598% [at 35.3 µM] (inactive)"}, {"smiles": "OCCN1CCN(CCCN2c3ccccc3C=Cc3ccccc32)CC1", "activity change, negative = cytotoxic": "-29.2% [at 35.3 µM] (inactive)"}, {"smiles": "CCO[C@H](Cc1ccc(OCCc2ccc(OS(C)(=O)=O)cc2)cc1)C(=O)O", "activity change, negative = cytotoxic": "8.34% [at 35.3 µM] (inactive)"}, {"smiles": "C[Si](C)(CCCN)O[Si](C)(C)CCCN", "activity change, negative = cytotoxic": "-11.2% (inactive)"}, {"smiles": "Nc1cccc(S(=O)(=O)c2cccc(N)c2)c1", "activity change, negative = cytotoxic": "-13.1% (inactive)"}, {"smiles": "Nc1ccc(S(=O)(=O)Nc2ccccc2)cc1", "activity change, negative = cytotoxic": "0% [at 35.3 µM] (inactive)"}, {"smiles": "CCCCCCCC#N", "activity change, negative = cytotoxic": "-3.61% (inactive)"}, {"smiles": "CCCCCC[C@@H](O)C/C=C\\CCCCCCCC(=O)OC", "activity change, negative = cytotoxic": "1.99% (inactive)"}, {"smiles": "CCC(CC)Nc1ccc(C)c(C)c1", "activity change, negative = cytotoxic": "1.23% (inactive)"}, {"smiles": "CC(C)(C)Cl", "activity change, negative = cytotoxic": "2.29% (inactive)"}, {"smiles": "CN(C)c1ccc(/C=C/c2ccc([N+](=O)[O-])cc2)cc1", "activity change, negative = cytotoxic": "-5.7% [at 6.97 µM] (inactive)"}, {"smiles": "Nc1c(CC(=O)O)cccc1C(=O)c1ccc(Br)cc1", "activity change, negative = cytotoxic": "14.2% [at 35.3 µM] (inactive)"}, {"smiles": "Cc1nn(C)c(Oc2ccccc2)c1/C=N/OCc1ccc(C(=O)OC(C)(C)C)cc1", "Potency": "0.0044 µM (active)"}, {"smiles": "Cc1cc(N)c2cc(NC(=O)Nc3ccc4nc(C)cc(N)c4c3)ccc2n1", "activity change, negative = cytotoxic": "-15.8% [at 35.3 µM] (inactive)"}, {"smiles": "CC(CC=O)c1ccccc1", "note": "(stereo not given)", "activity change, negative = cytotoxic": "-3.33% (inactive)"}, {"smiles": "Nc1cccc([N+](=O)[O-])c1", "activity change, negative = cytotoxic": "3.83% (inactive)"}, {"smiles": "Cc1ccccc1S(=O)(=O)O", "activity change, negative = cytotoxic": "6.42% (inactive)"}, {"smiles": "CCCCOC(=O)CCCCCCCC(=O)OCCCC", "activity change, negative = cytotoxic": "3.5% (inactive)"}, {"smiles": "CCCCC(CC)COC(=O)CCCCCCCCC(=O)OCC(CC)CCCC", "note": "(stereo not given)", "activity change, negative = cytotoxic": "2.21% (inactive)"}, {"smiles": "CC1(c2ccccc2)OC(C(=O)O)=CC1=O", "note": "(stereo not given)", "activity change, negative = cytotoxic": "2.6% [at 35.3 µM] (inactive)"}, {"smiles": "COc1cccc(N(C)C(=S)Oc2ccc3c(c2)CCCC3)n1", "activity change, negative = cytotoxic": "-18% [at 35.3 µM] (inactive)"}]}]}
